Measured values taken from ChEMBL document CHEMBL3988442, “University of Dundee, Small-Polar-MMV Screening Library” (2021).
In all, about 69,000 compounds went through this assay and about 950 (1.4%) showed an effect of 50% or more. The sample holds strong results, similar compounds and a random draw of the others, so the mix is not that of the screen.

Tested on: Mycobacterium tuberculosis
Assay: Cornell M. t heat shock assay; also: in the data most compounds retested in dose-response had high values
Type: functional, organism-based
Design: dose or concentration left out as unconfirmed

Row | SMILES | Percent Effect [%]
1 | CN(CCO)Cc1cc(Cl)ccc1OCC(O)CN1CCCCCC1 (configuration not stated) | 54.32
2 | CCc1c(C(=O)N2C[C@H]3CC[C@@H]2CN(c2cnccn2)C3)csc1C | -16.87
3 | CC1CCCCN1C(=O)CN1CCN(c2ccc3nncn3n2)CC1 (configuration not stated) | 5.269
4 | COCCN1CCC(C)(c2cc(O)[nH]n2)CC1 | -2.336
5 | COc1cccc(C(NCc2ccc(SC)cc2)c2nccn2C)c1 (configuration not stated) | 112.8
6 | CN(Cc1cncnc1)[C@H]1CN(C(=O)c2ccco2)[C@@H]2CCCO[C@@H]21 | -2.729
7 | CC(C)Nc1ncnc2c1CCN(C(=O)[C@H]1CCCO1)CC2 | -13.05
8 | Cc1ncnc(N2CCCN(c3nc4ccccc4s3)CC2)c1C | 10.22
9 | CN(C)C(=O)CN1CCOCC2(C1)CN(c1ncccn1)CCO2.O=C(O)C(F)(F)F (configuration not stated) | -21.69
10 | COc1ccc(-c2nc(CNCCn3cccn3)cs2)cc1 | 106.9
11 | Cc1cc(NCCCC(F)(F)F)n2nc(C)cc2n1 | 87.73
12 | CCN1CCC2(C=C(C(=O)NC3CC3)c3ccccc32)CC1.O=C(O)C(F)(F)F | -9.893
13 | Cc1cc(C)n(CC2CCCN2Cc2ncc(C(C)(C)C)o2)n1 (configuration not stated) | 52.86
14 | Cc1cnc(N2CCC3(CCN(Cc4csc(C)n4)C3=O)C2)nc1.O=C(O)C(F)(F)F (configuration not stated) | -3.389
15 | CCN(CC)C(=O)c1nnsc1-c1ccc(Cl)cc1 | -12.37
16 | O=C(O)C(F)(F)F.O=C(O)C(F)(F)F.c1ccc(N2CCC3(COCCN(Cc4cccs4)C3)C2)nc1 (configuration not stated) | 0.5206
17 | COCc1nc(N2CC[C@H](N(C)C)C2)c2cnn(C)c2n1 | -4.11
18 | CCN(Cc1noc(C)n1)C(=O)CCn1c(C)cc2ccccc21 | 72.72
19 | CC(C)c1cc(CN2CCC(N)CC2)no1 | -1.347
20 | Cc1cc(N2CCCC2Cn2nc(C)cc2C)n2ncnc2n1 (configuration not stated) | 11.78
21 | Cc1cccc(N2CCc3ncc(CNS(C)(=O)=O)n3CC2)n1.O=C(O)C(F)(F)F | -36.69
22 | CC(=O)N1C[C@@H]2CC[C@H](C1)N(S(=O)(=O)c1ccc(F)cc1Cl)C2 | 10.85
23 | COCCN(C(=O)c1ccccn1)c1nc2c(s1)CCc1c-2cnn1C | 15.96

Row | SMILES | Percent Effect [%]
24 | COCCn1cncc1CN1CCCC(C)(c2ccccc2)C1 (configuration not stated) | 52.06
25 | O=C(O)C(F)(F)F.O=C([C@H]1C[C@@H]2CCN(C3CCOCC3)C[C@H]2O1)N1CCCC1 | -29.11
26 | CCS(=O)(=O)Nc1cnn(Cc2cccc(C)c2)c1 | -6.735
27 | O=C(NCCC1=CCCCC1)c1cc(-c2ccc(O)cc2)n[nH]1 | 57.62
28 | Cc1nc2cc(O)nn2c(C)c1CCC(=O)NCCCC(C)C | -0.01064
29 | Cc1ccc(-c2nc(CN3CC(n4nc(C)cc4C)C3)no2)cc1 | 24.47
30 | CCOc1ccc(Br)cc1C1CCCCN1.Cl (configuration not stated) | 18.96
31 | O=C(O)C(F)(F)F.O=C(c1cnccn1)N1CCCC2(CCN(c3ccccn3)C2)C1 (configuration not stated) | -26.38
32 | COCCN1CCc2c(CNC(=O)c3nccn3C)cncc2C1.Cl.Cl.Cl | 7.945
33 | CN(C)CCN1CCO[C@H]2CN(C(=O)c3ccsc3)C[C@H]21.O=C(O)C(F)(F)F.O=C(O)C(F)(F)F | 25.92
34 | O=C(O)C(F)(F)F.O=C(O)C(F)(F)F.c1cc(CO[C@@H]2CC[C@H]3[C@H]2OCCN3Cc2ccoc2)ccn1 | -10.25
35 | COc1ccc(NC(=O)C2OC(c3cccs3)=NN2C(C)=O)cc1 (configuration not stated) | 19.1
36 | CC(C)CC(NCc1ccsc1)c1ccccn1 (configuration not stated) | 95.2
37 | Cc1cc(C)n(C2CCN(Cc3nc4ccccc4n3C)CC2)n1 | -15.39
38 | Cc1cc(C)n(CC2CCCN2C(=O)c2nccc3ccccc23)n1 (configuration not stated) | 3.715
39 | Cc1nc(N(C)C)nc2c1COCC21CCN(CC2CC2)C1.O=C(O)C(F)(F)F (configuration not stated) | 4.702
40 | Cc1cccnc1CN1CC[C@H](Oc2cccc(F)c2)[C@@](C)(O)C1 | 104.4
41 | CC(=O)N1CCc2c(nc(N(C)C)nc2NC(C)Cc2cccs2)C1 (configuration not stated) | 23.93
42 | CC(C)C(=O)Nc1ccc2c(c1)ncn2CC(=O)NCCN(C)C | -3.322
43 | O=c1[nH]c(-c2ccccn2)nc2c1CCN(Cc1cccc(O)c1)C2 | 53.42
44 | Cc1ncsc1CN1C[C@@H]2COC[C@]2(CNC(=O)c2ccccc2)C1.O=C(O)C(F)(F)F | -24.18
45 | CC[C@H]1CN2CC[C@H]1C[C@@H]2CNCc1ccc(OC(F)(F)F)cc1 | 100.5
46 | Cc1cnc(CNC(=O)[C@@]23CCO[C@@H]2CCN(C2CCCC2)C3)cn1.O=C(O)C(F)(F)F | 35.39

Row | SMILES | Percent Effect [%]
47 | CN1CC(C)(C)CN(C(=O)CCc2ccccc2)CC1=O | 21.51
48 | CCn1nc(C)c2nc(C)nc(NCCCn3cccn3)c21 | -3.879
49 | CS(=O)(=O)NC1CCN(C(=O)c2cc3ccccc3s2)C1 (configuration not stated) | 0.7353
50 | CCNc1ccnc(CN2CCCC2C(=O)Nc2nccs2)c1 (configuration not stated) | 13.04
51 | NC(=O)NC(=O)CN1CCN(CC2CC2)c2ccccc21 | 61.15
52 | CNC(=O)CN1CC[C@H]2CN(C(=O)c3cc[nH]n3)C[C@H]2C1.O=C(O)C(F)(F)F | 6.516
53 | Cc1cnc(Nc2cccc(C3CCCN3C(=O)CO)n2)s1 (configuration not stated) | -6.272
54 | Cc1nn(C)c2c(=O)n(CC(=O)NCc3ccccc3Cl)ccc12 | -7.047
55 | Cc1cc(=O)[nH]c(-n2nc(C)c(CCC(=O)NCc3cccs3)c2C)n1 | 102.2
56 | CC(C)n1nc(CN2CCOCC2)c2c1CN(C(=O)c1ccno1)C2.O=C(O)C(F)(F)F | 17.65
57 | CCN1CC(O)CN(C(=O)c2cccc(C(F)(F)F)c2)CC1=O (configuration not stated) | 31.6
58 | CN(C)C(=O)[C@@H]1C[C@@H]2CCN(Cc3nccs3)C[C@@H]2O1.O=C(O)C(F)(F)F | -1.901
59 | CN(C)CCN1CCC2(CC1)CN(Cc1cccnc1)C(=O)CO2.O=C(O)C(F)(F)F.O=C(O)C(F)(F)F.O=C(O)C(F)(F)F | 8.81
60 | CC(C)[C@H](N)CC(=O)Nc1nc(-c2cnc(N3CCOCC3)nc2)cs1.Cl | -24.08
61 | O=C(CCc1cc(O)no1)N1CCC(Cc2ccc(F)cc2)CC1 | 4.65
62 | CC(C)CN1C(=O)C2(CCN(Cc3cccs3)C2)c2ccccc21.O=C(O)C(F)(F)F (configuration not stated) | 9.511
63 | CCOCC1CN(Cc2ccco2)Cc2nccn2C1.O=C(O)C(F)(F)F (configuration not stated) | -9.1
64 | CNC(=O)CN1CCCC12CCN(C(=O)c1ccsc1)CC2.O=C(O)C(F)(F)F | -20.96
65 | CCCc1cc(=O)[nH]c(-c2cccc(CN3CCN4CCCC4C3)c2)n1 (configuration not stated) | 0.7345
66 | CC(C)NC(=O)[C@@H]1C[C@@H]2CCN(Cc3ccoc3)C[C@H]2O1.O=C(O)C(F)(F)F | 43.76
67 | CC(C)(C)c1cn2c(n1)C(CNCc1ccccn1)CCC2 (configuration not stated) | 70.45
68 | Cl.Cl.O=C([C@H]1CCCN1)N1CC2(CCNCC2)c2cc(Cl)ccc21 | -22.31
69 | CC(C)(C)c1cc(CN2C[C@@H]3CC[C@H](C2)N(Cc2ccccn2)C3)n[nH]1 | 82.46

Row | SMILES | Percent Effect [%]
70 | CC(=O)N1CC2(CCNCC2)c2cc(Cl)ccc21.Cl | 3.682
71 | COCc1ncn(Cc2nc(-c3ccc(OC)cc3F)oc2C)n1 | -9.071
72 | O=C(O)C(F)(F)F.c1cn2c(n1)CN(Cc1ccsc1)CC(Cn1cncn1)C2 (configuration not stated) | -22.01
73 | COc1cccc(C(=O)NC(c2ccccn2)[C@H]2CC[C@H](CN)CC2)c1 (some centres not stated) | 14.74
74 | CC(C)NC(=O)N1Cc2nccn2CC(COc2cccnc2)C1.O=C(O)C(F)(F)F (configuration not stated) | -13.64
75 | COCCC(=O)N1CCCC2(CCCN2Cc2ccccc2F)C1.O=C(O)C(F)(F)F (configuration not stated) | -33.92
76 | CC(C)c1nc(-c2ccnc(N3CCNCC3)n2)no1.Cl.Cl | -7.834
77 | COC1COC2(CCN(CC3CC3)CC2)C1.O=C(O)C(F)(F)F (configuration not stated) | -5.009
78 | O=C(O)C(=O)O.c1cncc(CN2CCC(c3ccc4c(c3)OCO4)CC2)c1 | -6.288
79 | COc1ccc(-c2cnc(N)nc2C2CCCNC2)cc1.Cl (configuration not stated) | 9.716
80 | Cc1ncccc1NC(=O)[C@H]1C[C@@H]2CCN(Cc3nccs3)C[C@@H]2O1.O=C(O)C(F)(F)F.O=C(O)C(F)(F)F | -3.608
81 | CCN1CCC2(CCC(=O)N2Cc2cccc(C)n2)CC1.O=C(O)C(F)(F)F.O=C(O)C(F)(F)F | -30.9
82 | CC[C@H]1CN2CC[C@H]1C[C@@H]2CNCc1ccc(N(C)C)cc1 | 1.41
83 | O=C(O)C(F)(F)F.c1cnc(NC2COC3(CCN(Cc4cc[nH]n4)CC3)C2)nc1 (configuration not stated) | -22.6
84 | CCOCc1cnc2n1CCN(C(=O)C1=CCCC1)C2C (configuration not stated) | -7.076
85 | CCN1CCC2(CC1)OCCN2C(=O)c1ccc(OC)c(Cl)c1.Cl | 7.471
86 | CN(C(=O)NCc1nccn1Cc1ccccc1)C1CC1 | -34.67
87 | CCC(C)N1Cc2c(C(=O)N3CCOCC3)nn(C)c2C1.O=C(O)C(F)(F)F (configuration not stated) | -5.344
88 | Cc1cc(N2CCCC(c3nccnc3N(C)C)C2)ncn1 (configuration not stated) | -16.62
89 | Cc1nn(C)cc1-c1cncn1CCN(C)C1CCCC1.Cl | 1.181
90 | Cc1ccc(O[C@@H]2C[C@H]3CN(c4ncc(F)cn4)CCN3C2)cc1.O=C(O)C(F)(F)F.O=C(O)C(F)(F)F | 19.77
91 | Cc1ccccc1C(C)NC(=O)Cc1c(C)nc2cc(=O)[nH]n2c1C (configuration not stated) | 33.63
92 | O=C(N[C@H]1COC[C@@H]1N1CCCC1)c1c[nH]nc1C1CCCCC1 | 69.58
